Source: PubChem BioAssay (Tox21)
“And” between values parts separate entries of the source, which are not always exact repeats. Equal entries are not always repeated. Results filed as inconclusive are left out. The source made the active and inactive calls. Unless noted, calls come from the whole dose curve; as a rule, active = well fitted curve in the direction sought with a large enough effect in the repeat runs; inconclusive = weak or mixed curves; inactive = no such curve, though single readings can be large; an effect the other way counts as inactive or inconclusive.

Columns and labels:
[1] = qHTS assay to identify small molecule antagonists of the thyroid receptor (TR) signaling pathway - cell viability counter screen (AID 743064); note: nearly all actives have a fitted effect of over 50% in size; note: potency is the fitted concentration of half-maximal effect
In short: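 In-well cytotoxicity read by CellTiter-Fluor (30 min, 37 C) following 23.5 h exposure of GH3 cells bearing a TRE-luciferase sensor. Compounds were added alongside 1 nM (final) T3 to drive TR transactivation.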

[2] = qHTS assay to identify small molecule antagonists of the thyroid receptor (TR) signaling pathway (AID 743065); note: nearly all actives have a fitted effect of over 55% in size; note: potency is the fitted concentration of half-maximal effect
In short: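 Antagonism measured as loss of luciferase signal in GH3 cells stably carrying a TRE-luciferase reporter, co-treated with compound and T3 (1 nM final) for 23.5 h at 37 C. Viability was read in the same well by CellTiter-Fluor.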

[3] = test system: thyroid hormone receptor (rat, GH3 cells); test: qHTS assay to identify small molecule agonists of the thyroid receptor (TR) signaling pathway (AID 743066; calls by dose curve)
[4] = molecular target: Estrogen receptor (Homo sapiens) (UniProt P03372); test: qHTS assay to identify small molecule antagonists of the estrogen receptor alpha (ER-alpha) signaling pathway (AID 743069; active = well fitted curve in the direction sought with a large enough effect in the signal ratio in the repeat runs, not every such curve was filed as active; the % refers to the signal ratio; note: potency is the fitted concentration of half-maximal effect)
Sequence of Estrogen receptor (Homo sapiens) (P03372 whole entry, looked up): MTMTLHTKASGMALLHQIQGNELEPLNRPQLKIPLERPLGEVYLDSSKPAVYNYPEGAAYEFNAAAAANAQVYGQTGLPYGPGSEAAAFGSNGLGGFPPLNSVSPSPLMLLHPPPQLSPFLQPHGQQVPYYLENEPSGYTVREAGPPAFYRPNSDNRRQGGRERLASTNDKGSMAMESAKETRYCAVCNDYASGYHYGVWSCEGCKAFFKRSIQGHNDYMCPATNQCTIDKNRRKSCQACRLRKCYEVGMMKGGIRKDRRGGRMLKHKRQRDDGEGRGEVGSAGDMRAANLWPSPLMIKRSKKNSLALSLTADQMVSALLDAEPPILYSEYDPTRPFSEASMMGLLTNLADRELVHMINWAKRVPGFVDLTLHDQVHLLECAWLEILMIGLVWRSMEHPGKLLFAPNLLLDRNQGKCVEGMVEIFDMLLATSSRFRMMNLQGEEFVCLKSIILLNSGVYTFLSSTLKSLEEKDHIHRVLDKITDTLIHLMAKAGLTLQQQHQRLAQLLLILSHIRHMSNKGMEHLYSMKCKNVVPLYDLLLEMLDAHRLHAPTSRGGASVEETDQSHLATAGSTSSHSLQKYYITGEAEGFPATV
In short: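 Antagonist mode: compounds in DMSO were co-added with 17beta-estradiol to ER-alpha-bla HEK293 cells (2% charcoal-stripped serum) and left 18 h at 37C. Reporter inhibition was measured as FRET fluorescence after 2 h LiveBLAzer substrate at room temperature.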

[5] = qHTS assay to identify small molecule antagonists of the estrogen receptor alpha (ER-alpha) signaling pathway - cell viability counter screen (AID 743074; calls by dose curve;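 note: HEK293 cells carrying ER-alpha-UAS-bla reporter stimulated with 17beta-estradiol; nearly all actives have a fitted effect of over 45% in size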)
[6] = molecular target: Estrogen receptor (Homo sapiens) (UniProt P03372); test: qHTS assay to identify small molecule agonists of the estrogen receptor alpha (ER-alpha) signaling pathway (AID 743075; calls by dose curve;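 note: HEK293 GripTite cells with ER-alpha and UAS-driven beta-lactamase reporter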; note: potency is the fitted concentration of half-maximal effect)
[7] = molecular target: Estrogen receptor (Homo sapiens) (UniProt P03372); test: qHTS assay to identify small molecule agonists of the estrogen receptor alpha (ER-alpha) signaling pathway using the BG1 cell line (AID 743079); note: nearly all actives have a fitted effect of over 20% in size; note: potency is the fitted concentration of half-maximal effect
[8] = qHTS assay to identify small molecule antagonists of the estrogen receptor alpha (ER-alpha) signaling pathway using the BG1 cell line (AID 743080; calls by dose curve; note: nearly all actives have a fitted effect of over 25% in size; note: potency is the fitted concentration of half-maximal effect)
In short: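 Antagonist mode: compounds in DMSO were pinned onto BG1-Luc-4E2 cells alongside 17beta-estradiol agonist, incubated 21.5 h, and ERE-driven luciferase measured with ONE-Glo. Cytotoxicity was multiplexed using CellTiter-Fluor fluorescence.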

[9] = qHTS assay to identify small molecule antagonists of the estrogen receptor alpha (ER-alpha) signaling pathway using the BG1 cell line - cell viability counter screen (AID 743081);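 note: compound given together with 17beta-estradiol as the ER stimulus; series mostly up to about 70 µM; nearly all actives have a fitted effect of over 45% in size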
Aromatase (Homo sapiens) = Aromatase (Homo sapiens) (UniProt P11511); test: qHTS assay to identify aromatase inhibitors (AID 743083); note: series mostly up to about 70 µM; nearly all actives have a fitted effect of over 55% in size
Sequence of Aromatase (Homo sapiens) (P11511 whole entry, looked up): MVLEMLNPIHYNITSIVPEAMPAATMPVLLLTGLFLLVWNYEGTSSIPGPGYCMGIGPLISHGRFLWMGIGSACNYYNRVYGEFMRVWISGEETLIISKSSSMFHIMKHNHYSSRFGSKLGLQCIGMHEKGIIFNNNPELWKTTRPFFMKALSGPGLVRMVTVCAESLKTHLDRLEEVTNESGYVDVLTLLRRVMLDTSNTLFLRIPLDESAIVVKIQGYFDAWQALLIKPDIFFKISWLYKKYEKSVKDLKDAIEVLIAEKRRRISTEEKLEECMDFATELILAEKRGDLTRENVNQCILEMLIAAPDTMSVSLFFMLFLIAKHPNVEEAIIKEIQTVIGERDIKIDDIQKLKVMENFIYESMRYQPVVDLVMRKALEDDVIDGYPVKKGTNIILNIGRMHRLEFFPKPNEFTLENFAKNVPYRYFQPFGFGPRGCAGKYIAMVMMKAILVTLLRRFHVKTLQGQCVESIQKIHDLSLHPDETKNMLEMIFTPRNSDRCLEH

Measured: Potency

Nc1nc(=S)[nH][nH]1
inactive: [1] | [2] | [3] | [4] | [5] | [6] | [7] | [8] | [9] | Aromatase (Homo sapiens)

Brc1ccc(Oc2ccccc2)cc1
inactive: [1] | [2] | [3] | [4] | [5] | [6] | [7] | [8] | [9] | Aromatase (Homo sapiens)

II
inactive: [1] | [2] | [3] | [4] | [5] | [6] | [7] | [8] | [9]

Brc1ccccc1
inactive: [1] | [2] | [3] | [4] | [5] | [6] | [7] | [8] | [9] | Aromatase (Homo sapiens)

N#C/C(N)=C(/N)C#N
inactive: [1] | [2] | [3] | [4] | [5] | [6] | [7] | [8] | [9] | Aromatase (Homo sapiens)

CC(=O)[C@H]1CC[C@H]2[C@@H]3CC[C@H]4C[C@](C)(O)CC[C@]4(C)[C@H]3CC[C@]12C
inactive: [1] | [2] | [3] | [4] | [5] | [6] | [7] | [8] | [9] | Aromatase (Homo sapiens)

CCC(Cl)CCl (configuration not stated)
inactive: [1] | [2] | [3] | [4] | [5] | [6] | [7] | [8] | [9] | Aromatase (Homo sapiens)

C=C(C#N)CCC#N
inactive: [1] | [2] | [3] | [4] | [5] | [6] | [7] | [8] | [9] | Aromatase (Homo sapiens)

CC(=O)C(C)(C)C
inactive: [1] | [2] | [3] | [4] | [5] | [6] | [7] | [8] | [9] | Aromatase (Homo sapiens)

CCOc1nc(F)cc2nc(S(=O)(=O)Nc3c(Cl)cccc3Cl)nn12
inactive: [1] | [2] | [3] | [4] | [5] | [6] | [7] | [8] | [9] | Aromatase (Homo sapiens)

CS/C(C)=N/OC(=O)N(C)SN(C)C(=O)O/N=C(\C)SC
inactive: [3] | [4] | [5] | [6] | [7] | [8] | [9] | Aromatase (Homo sapiens)
active: [1] 27.3 µM | [2] 27.3 µM

O=C(O)COc1ccc(Cl)cc1
inactive: [1] | [2] | [3] | [4] | [5] | [6] | [7] | [8] | [9] | Aromatase (Homo sapiens)

N#CCc1ccccc1
inactive: [1] | [2] | [3] | [4] | [5] | [6] | [7] | [8] | [9] | Aromatase (Homo sapiens)

COc1cc(Cl)c(OC)cc1Cl
inactive: [1] | [2] | [3] | [4] | [5] | [6] | [7] | [8] | [9] | Aromatase (Homo sapiens)

O=NN1CCNCC1
inactive: [1] | [2] | [3] | [4] | [5] | [6] | [7] | [8] | [9] | Aromatase (Homo sapiens)

NC(=O)CI
inactive: [1] | [2] | [3] | [4] | [5] | [6] | [7] | [8] | [9] | Aromatase (Homo sapiens)

CCOc1ccc(C(C)(C)COCc2cccc(Oc3ccccc3)c2)cc1
inactive: [1] | [2] | [3] | [4] | [5] | [6] | [7] | [8] | [9] | Aromatase (Homo sapiens)

C=CCOC(C)=O
inactive: [1] | [2] | [3] | [4] | [5] | [6] | [7] | [8] | [9] | Aromatase (Homo sapiens)

ClC=C(Cl)Cl
inactive: [1] | [2] | [3] | [4] | [5] | [6] | [7] | [8] | [9] | Aromatase (Homo sapiens)

O=NN1CCCCCC1
inactive: [1] | [2] | [3] | [4] | [5] | [6] | [7] | [8] | [9] | Aromatase (Homo sapiens)

O=C(CBr)c1ccccc1
active: [7] 54.8 µM
inactive: [1] | [2] | [3] | [4] | [5] | [6] | [8] | [9] | Aromatase (Homo sapiens)

CCN(C)N=O
inactive: [1] | [2] | [3] | [4] | [5] | [6] | [7] | [8] | [9] | Aromatase (Homo sapiens)

CCBr
inactive: [1] | [2] | [3] | [4] | [5] | [6] | [7] | [8] | [9] | Aromatase (Homo sapiens)

CC(=O)CCC(C)=O
inactive: [1] | [2] | [3] | [4] | [5] | [6] | [7] | [8] | [9] | Aromatase (Homo sapiens)

COC(=O)c1cncn1C(C)c1ccccc1 (configuration not stated)
inactive: [1] | [2] | [3] | [4] | [5] | [6] | [7] | [8] | [9] | Aromatase (Homo sapiens)

O=[N+]([O-])C(Br)(CO)CO
active: [1] 23.7 µM and 21.7 µM | [2] 23.7 µM and 24.3 µM
inactive: [3] | [4] | [5] | [6] | [7] | [8] | [9] | Aromatase (Homo sapiens)

Cc1ccc(N)cc1C
inactive: [1] | [2] | [3] | [4] | [5] | [6] | [8] | [9] | Aromatase (Homo sapiens)
active: [7] 49 µM

CCCN(CCCl)c1c([N+](=O)[O-])cc(C(F)(F)F)cc1[N+](=O)[O-]
inactive: [1] | [2] | [3] | [4] | [5] | [6] | [7] | [8] | [9] | Aromatase (Homo sapiens)

CC(=O)NC1CCSC1=O (configuration not stated)
inactive: [1] | [2] | [3] | [4] | [5] | [6] | [7] | [8] | [9] | Aromatase (Homo sapiens)

CCOP(=S)(OCC)SCSCC
active: [7] 30.6 µM
inactive: [1] | [2] | [3] | [4] | [5] | [6] | [8] | [9] | Aromatase (Homo sapiens)

C=CCCl
active: [6] 57.6 µM [activator] | [7] 32.1 µM
inactive: [1] | [2] | [3] | [4] | [5] | [8] | [9] | Aromatase (Homo sapiens)

CCCCCCC#N
inactive: [1] | [2] | [3] | [4] | [5] | [6] | [7] | [8] | [9] | Aromatase (Homo sapiens)

Clc1ccc(C(OCCN2CCCCC2)c2ccccc2)cc1 (configuration not stated)
inactive: [3] | [4] | [5] | [6] | [7] | [8] | [9] | Aromatase (Homo sapiens)
active: [1] 9.02 µM | [2] 11.4 µM

CN(N=O)c1ccc([N+](=O)[O-])cc1
inactive: [1] | [2] | [3] | [4] | [5] | [6] | [7] | [8] | [9] | Aromatase (Homo sapiens)

C[C@@H]1CC[C@H]2[C@@H](C)C(=O)O[C@@H]3O[C@@]4(C)CC[C@@H]1[C@]32OO4
active: [1] 5.96 µM | [2] 2.37 µM
inactive: [3] | [5] | [9]

O=Cc1ccc2c(c1)OCO2
inactive: [1] | [2] | [3] | [5] | [9] | Aromatase (Homo sapiens)

O=[N+]([O-])c1cc(C(F)(F)F)cc([N+](=O)[O-])c1Cl
active: [1] 61.4 µM
inactive: [2] | [3] | [5] | [6] | [8] | Aromatase (Homo sapiens)

c1ccc(CN2CCNCC2)cc1
inactive: [1] | [2] | [3] | [5] | [9]

C=CCN1CC[C@]23c4c5ccc(O)c4O[C@H]2C(=O)CC[C@@]3(O)[C@H]1C5
inactive: [1] | [2] | [3] | [5] | [9] | Aromatase (Homo sapiens)

CCc1ccc(C(=O)NN(C(=O)c2cc(C)cc(C)c2)C(C)(C)C)cc1
active: [1] 1.54 µM
inactive: [2] | [3] | [5] | [6] | [7] | [8] | [9] | Aromatase (Homo sapiens)

COP(=S)(OC)Oc1ccc([N+](=O)[O-])cc1Cl
inactive: [1] | [2] | [3] | [5] | [6] | [7] | [8] | Aromatase (Homo sapiens)

O=C(Nc1ccccc1)Nc1cnns1
active: [2] 61.1 µM | [8] 68.5 µM
inactive: [1] | [3] | [5] | [6] | [9]

CC(C)(Cl)[N+](=O)[O-]
inactive: [1] | [2] | [3] | [5] | [9] | Aromatase (Homo sapiens)

COC(=O)C(Cl)C(=O)OC
inactive: [1] | [2] | [3] | [4] | [5] | [6] | [7] | [9] | Aromatase (Homo sapiens)

O=C=Nc1ccc(Cl)cc1
inactive: [1] | [2] | [3] | [5] | [6] | [9] | Aromatase (Homo sapiens)
active: [4] 3.47 µM [inhibitor]

CC(Cl)Cl
inactive: [1] | [2] | [3] | [4] | [5] | [6] | [8] | [9] | Aromatase (Homo sapiens)

CCCCN(N=O)C(=N)N[N+](=O)[O-]
active: [1] 62.4 µM | [2] 49.6 µM
inactive: [3] | [5] | [9]

Clc1cccc(SC2CCNCC2)n1
inactive: [1] | [2] | [3] | [5] | [6] | [7] | [8] | [9] | Aromatase (Homo sapiens)

CC(C)=CCOc1c2occc2cc2ccc(=O)oc12
inactive: [1] | [2] | [3] | [4] | [5] | [6] | [7] | [8] | Aromatase (Homo sapiens)
